High-throughput results: PubChem BioAssay, several laboratories
MEKK3 PB1 HTS: modulators of MEKK3-MEK5 PB1 binding, primary screen, biochemical, wildtype MEKK3, multiplex bead flow cytometry, Alexa488-MEK5. Mitogen-activated protein kinase kinase kinase 3 (Homo sapiens), Q99759. bead-based flow cytometry, Alexa488-MEK5 binding to MEKK3; actives lie on both sides; 0 = blocked by unlabeled MEK5, 100 = vehicle. binding response (% of control), % at 10 µM. 290,000 tested, 1.4% active. AID 1529, 2009;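 active means binding response more than 3 SD above or below the average of its plate-row segment, actives on both sides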;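 further: Alexa488 bead fluorescence after subtracting the streptavidin-only scavenger bead signal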
Target sequence (Q99759 whole entry, looked up): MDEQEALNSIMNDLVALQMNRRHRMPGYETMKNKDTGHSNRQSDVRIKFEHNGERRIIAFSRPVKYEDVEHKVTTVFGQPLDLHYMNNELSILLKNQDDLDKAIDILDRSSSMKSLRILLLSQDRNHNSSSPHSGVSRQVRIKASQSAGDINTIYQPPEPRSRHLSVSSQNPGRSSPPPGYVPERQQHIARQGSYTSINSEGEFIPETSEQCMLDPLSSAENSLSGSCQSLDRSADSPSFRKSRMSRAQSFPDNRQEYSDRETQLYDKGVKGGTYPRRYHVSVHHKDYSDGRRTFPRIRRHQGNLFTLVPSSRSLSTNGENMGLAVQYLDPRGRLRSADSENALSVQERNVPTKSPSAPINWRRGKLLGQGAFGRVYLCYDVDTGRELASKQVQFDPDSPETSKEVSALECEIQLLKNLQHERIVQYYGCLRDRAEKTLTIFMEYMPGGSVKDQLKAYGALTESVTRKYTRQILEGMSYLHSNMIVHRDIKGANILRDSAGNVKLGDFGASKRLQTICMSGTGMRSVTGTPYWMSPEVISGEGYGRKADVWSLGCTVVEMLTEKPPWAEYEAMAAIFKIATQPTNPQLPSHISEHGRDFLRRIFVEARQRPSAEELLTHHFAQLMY
Arbovirus anti: antivirals against arbovirus infection, primary screen, cell-based, full library, 10K replicate subset. inhibition, % at 10 µM. arbovirus infection cell-based antiviral screen. 200,000 tested, 0.37% active; in the data active means inhibition above about 30%
MEKK2wt PB1 HTS: modulators of MEK5 binding to wildtype MEKK2, primary screen, biochemical, multiplex bead flow cytometry, Alexa488-MEK5 | Alexa488-MEK5 binding to MEKK2 WT; actives lie on both sides | binding response (% of control), % at 10 µM | Mitogen-activated protein kinase kinase kinase 2 (Homo sapiens), Q9Y2U5 | 290,000 tested, 1.1% active; in the data active means binding response below about 67% or above about 130%
Pf gamet viab: late stage P. falciparum gametocyte viability inhibitors, primary screen, ATP luminescence, HTS | P. falciparum stage V gametocytes, 24 h | 150,000 tested, 0.065% active | AID 743093, 2013 | inhibition, % at 10.9 µM;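 active means inhibition above the mean plus 3 SD of compounds within the control limits, set per campaign, cut at about 38% in these data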;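 further: 0% = DMSO wells and 100% = medium only without gametocytes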
MEKK2mut PB1 HTS: MEK5 binding signal on mutant MEKK2 PB1, primary screen, biochemical, multiplex bead flow cytometry, Alexa488-MEK5; Alexa488-MEK5 binding to MEKK2 mutant; percent response, % at 10 µM; 290,000 tested, 0.35% active; AID 1530, 2009; in the data active means percent response above about 24%, passing the limit was not always enough
MEKK2wt confirm: modulators of MEK5 binding to wildtype MEKK2, confirmation, biochemical, single concentration, multiplex bead flow cytometry. Alexa488-MEK5 binding to MEKK2 WT; actives lie on both sides. binding response (% of control), % at 10 µM. shares compounds with MEKK3 PB1 HTS. 5,900 tested, 2.4% active; in the data active means binding response below about 16% or above about 210%; inactive means in between
MEKK2mut-MEK5: mutant MEKK2 PB1-MEK5 binding signal retest – biochemical, single concentration, multiplex bead flow cytometry, confirmation. 5,900 tested, 2% active. Alexa488-MEK5 binding to MEKK2 mutant. percent response, % at 10 µM. shares compounds with MEKK3 PB1 HTS; in the data active means percent response mostly above about 71%, no sharp cut-off; inactive means mostly below about 38%;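 further: higher means compound restores mutant binding toward wildtype level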
MEKK3-MEK5 inh: MEKK3 wild-type PB1 binding to MEK5, inhibitors, confirmation, biochemical, bead multiplex flow cytometry, single concentration, wildtype; 5,900 tested, 1.8% active; AID 1894, 2009; Alexa488-MEK5 binding to MEKK3; active compounds read low; binding response (% of control), % at 10 µM; shares compounds with MEKK3 PB1 HTS;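 active means binding response below 72% of control, or above a set upper limit, though filed actives all read lower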;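 further: 100% = DMSO only wells and 0% = binding blocked by excess unlabeled MEK5; lower values mean stronger disruption of MEK5 binding to MEKK3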
* marks the source's active call; other numbers are inactive results; . = no result given; [ ] = another dose, or the depositor's remark. An excerpt weighted towards active compounds, which were near 2.4% of everything screened.

SMILES	MEKK3 PB1 HTS	Arbovirus anti	MEKK2wt PB1 HTS	Pf gamet viab	MEKK2mut PB1 HTS	MEKK2wt confirm	MEKK2mut-MEK5	MEKK3-MEK5 inh
CCOC(=O)Cn1c(=N)n(CCOc2ccc(OC)cc2)c2ccccc21	106.0	-4.7	114.0	.	8.0	.	.	.
Cc1cc(C(F)F)nn1CC(=O)NCc1ccccc1F	141.0*	0.9	107.0	.	3.0	104.0	-3.0	103.0
CC(C)Cn1cnc2c(c(-c3ccccc3)c(-c3ccccc3)n2Cc2ccco2)c1=N	115.0	-30.2	134.0*	.	16.0	126.0	27.0	100.0
CCOC(=O)CC1C(=O)NCCN1c1nc2ccc(C)cn2c(=O)c1/C=C1\SC(=S)N(CC(C)C)C1=O (centres undefined)	94.0	.	55.0*[inhibitor]	.	-7.0	93.0	-11.0	101.0
CC(=O)Nc1cccc2c1C(=O)N(c1cccc(OC(C)=O)c1)C2=O	83.0	6.8	79.0	1.1	-14.0	.	.	.
Cc1cccc(CCNC(=O)C2CCN(S(=O)(=O)N3CCOCC3)CC2)c1	101.0	.	98.0	.	2.0	.	.	.
Cc1cc(NC(=O)c2cc(Cl)ccc2Cl)no1	106.0	3.0	106.0	.	5.0	.	.	.
Cc1cccc(-n2[nH]c(C)c(C=Nc3ccc4[nH]c(=O)[nH]c4c3)c2=O)c1	129.0*	-6.1	107.0	4.1	0.0	123.0	11.0	104.0
Cn1c(=O)[nH]c(=O)c2c1nc(SCC(=O)O)n2Cc1ccccc1	102.0	.	105.0	-3.4	27.0*	106.0	4.0	104.0
CCS(=O)(=O)Nc1cccc(C2=NN(S(=O)(=O)c3ccc(F)cc3)C(c3cccs3)C2)c1 (centres undefined)	103.0	1.9	101.0	.	2.0	.	.	.
O=S(=O)(Nc1ccc2c(c1)OCO2)c1cccs1	132.0*	-4.8	128.0	.	8.0	104.0	3.0	108.0
O=C1c2ccccc2C(=O)N1CN(C(=O)COc1ccc(Cl)cc1Cl)c1cccc(F)c1	139.0*	-12.2	105.0	.	1.0	99.0	-1.0	100.0
Cc1nn(C)cc1CNC(=O)c1cccc(Br)c1	122.0*	-5.0	96.0	.	8.0	99.0	2.0	97.0
CCC1(C)OC(=O)N(CCCn2ccnc2C)C1(C)O (centres undefined)	123.0*	3.2	121.0	.	9.0	102.0	1.0	97.0
CC1=CC(C)(C)n2c(O)c(N=N)c3cc(C)cc1c32	141.0*	-2.5	105.0	7.0	1.0	103.0	3.0	103.0
CCOC(=O)c1sc(NC(=O)CN2C(=O)NC3(CCCCCCC3)C2=O)c(C(=O)OCC)c1C	35.0*[inhibitor]	.	25.0*[inhibitor]	9.4	-11.0	100.0	2.0	106.0
COc1ccc(/C=N/NC(=O)Cn2cnc3c2c(=O)n(C)c(=O)n3C)c(OC)c1OC	71.0*[inhibitor]	.	67.0	4.0	-33.0	98.0	1.0	103.0
CSCC[C@H](N)C(=O)NC[C@H]1CC[C@H](C(=O)N[C@@H](Cc2ccccc2)C(=O)O)CC1	105.0	.	108.0	.	6.0	.	.	.
CCN1C(=O)/C(=C/C=C2\N(CC)c3cc(S(=O)(=O)N(C)C)ccc3N2c2ccccc2)SC1=S	81.0	.	53.0*[inhibitor]	17.1	-4.0	39.0	-22.0	76.0
COc1ccc(CCNC(=O)C(=O)NCc2ccccn2)cc1	135.0*	20.9	117.0	-40.8	5.0	98.0	-7.0	98.0
CC(=O)N=c1c(C#N)cc2c(=O)n3cccc(C)c3nc2n1CCCOC(C)C	67.0	.	46.0*[inhibitor]	5.7	-27.0	101.0	-7.0	98.0
CCN(Cc1ccncc1)C(=O)CCc1nnc(CCc2ccccc2OC)o1	70.0*[inhibitor]	-0.6	80.0	5.3	-8.0	99.0	-6.0	101.0
COCCCNC(=O)/C(C#N)=C/c1c(N2CCN(c3ccccc3)CC2)nc2ccccn2c1=O	104.0	.	103.0	.	5.0	.	.	.
Cc1cccc(NC(=O)Cn2nc(-c3cccs3)ccc2=O)c1C	102.0	.	95.0	.	1.0	.	.	.
COc1ccccc1C(c1nnnn1Cc1ccco1)N1CCN(c2cccc(C)c2C)CC1 (centres undefined)	49.0*[inhibitor]	-6.9	96.0	.	-1.0	99.0	0.0	104.0
SMILES	MEKK3 PB1 HTS	Arbovirus anti	MEKK2wt PB1 HTS	Pf gamet viab	MEKK2mut PB1 HTS	MEKK2wt confirm	MEKK2mut-MEK5	MEKK3-MEK5 inh
Cc1cc2ccccc2n1CCNC(=O)c1ccccc1	66.0*[inhibitor]	-2.1	75.0	.	-33.0	30.0	-32.0	59.0*
O=C(/C=C/c1ccccc1)NC1CCS(=O)(=O)C1 (centres undefined)	72.0*[inhibitor]	-10.9	95.0	63.0*	0.0	99.0	-5.0	102.0
Cn1c(CCN2CCCCC2)nc2cc(NC(=O)COc3ccc(Cl)cc3)ccc21	100.0	.	114.0	.	4.0	.	.	.
CCC(NC(=O)C1C2C=CC(C2)C1C(=O)O)c1ccc(C)cc1 (centres undefined)	106.0	.	104.0	9.4	2.0	.	.	.
Cc1ccc(NC(=O)CC2SC(=NCC3CCCO3)NC2=O)cc1Cl (centres undefined)	139.0*	-2.9	101.0	.	-1.0	96.0	-6.0	102.0
O=C(NS(=O)(=O)c1ccc(Cl)s1)c1ccccc1	112.0	.	193.0*	3.1	23.0	115.0	9.0	103.0
CCOC(=O)CC1C(=O)NCCN1C(=O)c1c(Cl)cccc1Cl (centres undefined)	96.0	.	102.0	.	-2.0	.	.	.
O=c1cc(CO)oc(CN2CCCC2)c1O	.	13.6	.	.	.	.	.	.
O=C(O)CCCCCNc1ccc2nsnc2c1[N+](=O)[O-]	102.0	4.6	108.0	-97.4	1.0	.	.	.
Cc1cc(C)c(S(=O)(=O)N/N=C/c2ccc3c(c2)OCO3)c(C)c1	99.0	.	101.0	.	1.0	.	.	.
O=C(NC(=S)Nc1ccc(CN2CCCCC2)cc1)c1cccc(OCc2ccccc2)c1	113.0	-20.3	220.0*	-15.9	63.0*	173.0	25.0	104.0
CC(C)(O)C#Cc1ccc(CN2CCN(Cc3ccsc3)C(CCO)C2)s1 (centres undefined)	102.0	-6.2	110.0	9.0	15.0	.	.	.
Cc1ccc(Nc2cc(-c3ccccc3)nc3ncnn23)cc1	78.0	.	74.0	-20.3	-20.0	.	.	.
C#CCOCCOCCOCCNc1nc(N2CCOCC2)nc(N2CCN(C(=O)[C@H](Cc3ccc(O)cc3)n3cc([C@@H](N)C(C)CC)nn3)CC2)n1 (some centres undefined)	98.0	4.2	114.0	.	6.0	.	.	.
Cc1ccccc1NC(=O)c1c(C)nc(SCC(=O)OCc2ccccc2)c(C#N)c1-c1ccc(F)cc1	144.0*	-4.2	111.0	-0.7	1.0	101.0	-5.0	98.0
O=C(Nc1cccc(F)c1)C1CCN(C(=O)c2ccc(Br)cc2)CC1	93.0	-4.2	94.0	9.4	-4.0	.	.	.
